High-throughput results from PubChem BioAssay.
An excerpt weighted towards active compounds, which were near 4.5% of everything screened.
FBA Mtb inh = inhibitors of M. tuberculosis fructose-bisphosphate aldolase. AID 588726. inhibition, % at 1 µM. purified M. tuberculosis FBA, fluorescence read-out. hit rate 2.3% among 360,000; in the data active = inhibition above about 27%
Target sequence (P9WQA3 whole entry, looked up): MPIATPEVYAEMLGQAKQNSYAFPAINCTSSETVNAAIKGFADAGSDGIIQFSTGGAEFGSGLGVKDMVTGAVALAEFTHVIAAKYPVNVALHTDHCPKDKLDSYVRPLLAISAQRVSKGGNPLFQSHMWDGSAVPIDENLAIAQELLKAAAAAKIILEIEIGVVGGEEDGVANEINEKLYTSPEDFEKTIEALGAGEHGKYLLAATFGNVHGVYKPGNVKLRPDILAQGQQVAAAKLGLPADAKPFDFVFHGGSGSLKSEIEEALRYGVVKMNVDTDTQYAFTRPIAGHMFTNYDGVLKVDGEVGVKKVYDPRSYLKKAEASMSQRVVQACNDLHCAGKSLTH
PrPC surface inh = inhibitors of human cell surface prion protein PrPC. hit rate 0.43% among 370,000. inhibition, % at 13.8 µM. P04156. TR-FRET read-out. AID 720596; in the data active = inhibition above about 24%
GDH-TPI inh = inhibits GDH-TPI coupling enzymes, artifact for Mtb FBA screen; AID 588335; inhibition, % at 4.8 µM; hit rate 1.2% among 360,000; GDH-TPI coupled enzyme counterscreen, NADH absorbance; in the data active = inhibition above about 30%
BJeLR lethal = BJeLR cell viability loss | inhibition, % (concentration not given with the values) | AID 1554 | BJeLR (HRASV12) viability, CellTiter-Glo ATP luminescence, 48 h | hit rate 0.17% among 300,000; in the data active = inhibition above about 50%
PfHsp40 yeast = restores yeast growth despite PfHsp40 toxicity | S. cerevisiae expressing PfHsp40, growth rescue, ATP luminescence | hit rate 0.68% among 340,000 | AID 504582 | growth rescue, % at 12.5 µM; in the data active = growth rescue above about 28%, passing the limit was not always enough;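 also: yeast W303a lacking pdr1 and pdr3 grown in galactose medium; growth measured after three days at 30 °C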
PrP 5UTR inh = inhibition of PrP 5' UTR reporter expression; hit rate 0.35% among 340,000; inhibition, % (test concentration not listed); cell-based PrP 5' UTR mRNA reporter, plate reader; in the data active = inhibition above about 52%
Of the large screens only hits and unclear results are named; the others gave an inactive call.

Cc1cccc2sc(NNC(=O)c3ccc(S(=O)(=O)N4CCc5ccccc5C4)cc3)nc12	PfHsp40 yeast 410.1
CCOC(=O)c1oc2cc(O)c(CC)cc2c(=O)c1-c1ccc2c(c1)OCCO2	none
CCCOc1ccccc1/C=C1\SC(N2CCCCC2)=NC1=O	none
CCOC(=O)N1CCN(C(=O)C(=O)c2cn(CC(=O)N3CCCCCC3)c3ccccc23)CC1	none
CCOC(=O)c1ccc(Nc2c(OCC)c(=O)c2=O)cc1	GDH-TPI inh 35
O=[N+]([O-])c1ccc(N=Nc2c(Cl)cc(O)cc2Cl)cc1	BJeLR lethal 102, PfHsp40 yeast 175 (no result: PrP 5UTR inh)
Cc1cc(NCCN(C)C)n2nc(-c3cccs3)cc2n1	none
COCC(C)NC(=O)c1cc2cc(OC)ccc2[nH]1 (stereo unspecified)	FBA Mtb inh 46
CCOC(=O)/C(=C/c1c[nH]c2ccccc12)NC(C)=O	GDH-TPI inh 38
CCCCCCCCOc1ccc(C2OC34CCCCC3C(C#N)(C#N)C2(C#N)C(=N)O4)cc1 (stereo unspecified)	FBA Mtb inh 50 (no result: PrPC surface inh)
Nc1ccc(-c2nc3cc([N+](=O)[O-])ccc3o2)cc1	GDH-TPI inh 41.6
O=C(c1cc(=O)[nH]c2ccccc12)N1CCN(c2ccc([N+](=O)[O-])cc2)CC1	GDH-TPI inh 35.1
Cc1ccc(/C=C/C(=O)OCn2nnc3ccccc3c2=O)o1	GDH-TPI inh 34
COc1ccccc1CC(=O)Nc1cccc(S(=O)(=O)N2CCOCC2)c1	PfHsp40 yeast 94
O=C(CN1CCN(c2ncc(C(F)(F)F)cc2Cl)CC1)NCCNc1ncc(C(F)(F)F)cc1Cl	PfHsp40 yeast 293.6
O=C(N/N=C/c1ccc(N2CCOCC2)cc1)c1ccccn1	GDH-TPI inh 67
COc1cc(/C=C(\C#N)C(=O)N2CCOCC2)ccc1OCc1ccccc1	none
CCOc1ccc(Oc2c(Cl)c(Br)nn(Cc3cccc4ccccc34)c2=O)cc1	none (no result: FBA Mtb inh, GDH-TPI inh, BJeLR lethal, PfHsp40 yeast, PrP 5UTR inh)
COc1cccc2sc3ccc(C#CC4(O)CCCCC4)cc3c(=O)c12	none
CCOc1ccc(CNS(=O)(=O)c2c(C)nc3sccn3c2=O)cc1OC	none
CCN(CC)CCn1c(-c2ccc(C)cc2)nc(=S)c2c1CC(C)(C)OC2	GDH-TPI inh 32
Cc1ccc(Nc2nc(N/N=C\c3ccc4c(c3)OCO4)nc(N3CCOCC3)n2)cc1	none
Oc1ccc(/C=N/NC(=S)Nc2cccnc2)cc1	GDH-TPI inh 36
CCOC(=O)CCc1c(C)c2ccc(O)cc2oc1=O	FBA Mtb inh active
COc1cc2oc(=O)ccc2cc1-c1c(OC)ccc2ccc(=O)oc12	GDH-TPI inh 35 (no result: BJeLR lethal)
COc1cc2cc(C(=O)N/N=C/c3ccccc3Cl)[nH]c2cc1OC	GDH-TPI inh 47
CC(C)=CCc1c2c(c3occ(-c4ccc(O)c(O)c4)c(=O)c3c1O)C=CC(C)(C)O2	none (no result: BJeLR lethal)
CCCN(CCC)C(=O)c1cc2c(=O)[nH]c3ccc(C)cc3c2s1	none
C[C@@H]1COC(=O)[C@H](CC(=O)OC(C)(C)C)C/C=C\C[C@H](CC(=O)N(CCO)Cc2ccccc2)C(=O)N1	none (no result: BJeLR lethal)
CNc1nc(N)c([N+](=O)[O-])c(NCC2CCCO2)n1 (stereo unspecified)	GDH-TPI inh 34
CN1CCCC1CCNc1ccc2c(=O)c3ccccc3oc2c1 (stereo unspecified)	FBA Mtb inh active, GDH-TPI inh 31
Cc1ccc(-c2nc(=S)c3c(n2CCN2CCOCC2)CC(C)(C)OC3)cc1	none
CC1=N/C(=C\c2ccc([N+](=O)[O-])cc2)C(=O)N1c1ccc(Br)c(C)c1	GDH-TPI inh 38.9
CN(C)/C=C/C(=O)c1ccc(N2CCN(c3ncc(C(F)(F)F)cc3Cl)CC2)cc1	GDH-TPI inh 40.2
CCCCCCCCN1C(=O)[C@H](CC(=O)NCCCCc2ccccc2)C[C@@]2(C(=O)OC)CC(C)(C)CC=C12	none (no result: FBA Mtb inh, GDH-TPI inh, BJeLR lethal, PfHsp40 yeast, PrP 5UTR inh)
CC(C)=CCc1c2c(c3occ(-c4ccc(O)cc4)c(=O)c3c1O)C=CC(C)(C)O2	PfHsp40 yeast 39
Cc1ccc(C)c(Sc2ccc(NC(=O)CCN3C(=O)NC4(CCCC4)C3=O)cc2)c1	PfHsp40 yeast 31.5 (no result: BJeLR lethal)
Cc1cc(-n2c(=O)c(C#N)cc3c(=O)n4ccccc4nc32)no1	FBA Mtb inh active
COc1cccc2[nH]c3c(=O)n(CCN(C)C)cnc3c12	FBA Mtb inh 117
O=C(Cc1n[nH]c(=O)c2ccccc12)OCC(=O)c1ccc2c(c1)OCCO2	PfHsp40 yeast 96
O=C(OCC(=O)c1ccc[nH]1)c1ccccc1	none
O=S(=O)(NC1CCCCCC1)c1ccc(Br)s1	PfHsp40 yeast 59
CN(C(=O)COC(=O)CN1C(=O)C2CC=CCC2C1=O)c1ccccc1 (stereo unspecified)	none
O=S1(=O)c2ccc(N3CCN(Cc4ccccc4F)CC3)cc2Oc2ccccc2CN1Cc1cn(Cc2ccccc2C(F)(F)F)nn1	none (no result: FBA Mtb inh, GDH-TPI inh, BJeLR lethal, PfHsp40 yeast, PrP 5UTR inh)
COc1cc(OC)c2cc(C(=O)N/N=C/c3cccc(OC)c3O)[nH]c2c1	GDH-TPI inh 43
O=C1C2C3C=CC(C2C(=O)N1CCO)C1C(=O)N(CCO)C(=O)C31 (stereo unspecified)	none
CCOc1cccc(C(=O)Nc2nnc(-c3ccco3)s2)c1	GDH-TPI inh 37 (no result: BJeLR lethal)
CCC1C2CN(C(C)=O)CC=C2C(C#N)=C(N)C1(C#N)C#N (stereo unspecified)	none
COc1cc2cc(Oc3ccc4ccc(=O)oc4c3)c(=O)oc2cc1OC(C)=O	none
COc1cc2c(cc1OC)C(c1ccc(-c3cc(Cl)ccc3Cl)o1)=NCC2	none (no result: PrPC surface inh)
O=C(Nc1ccc(C(=O)O)cc1)/C(=C\C=C\c1ccccc1)NC(=O)c1ccccc1Cl	GDH-TPI inh 56
O=C(Nc1ccc(N2CCCCCC2)cc1)c1ccccc1Cl	none
O=C(CCNS(=O)(=O)c1ccccc1)N1CCN(c2ccccc2)CC1	PfHsp40 yeast 53.8
CC(C)N(CCn1cnc2c([nH]c3ccccc32)c1=O)C(C)C	none
CN(C)c1ccc(/C=N/N2CCN(c3ccccn3)CC2)cc1	GDH-TPI inh 39
O=C(Nc1nc2ncccn2c1-c1ccc(C(F)(F)F)cc1)C1CC1	none (no result: FBA Mtb inh, GDH-TPI inh, BJeLR lethal, PfHsp40 yeast, PrP 5UTR inh)
CC(=O)C1=C(C)OC(N)=C(C#N)C1c1cc2cccc(C)c2nc1Cl (stereo unspecified)	none
COc1ccc(N(C(=O)c2csnn2)C(C(=O)NC2CCCC2)c2ccccc2)cc1 (stereo unspecified)	none
Cc1ccc(N2C(=O)C3CCCN3C2=S)cc1Cl (stereo unspecified)	FBA Mtb inh 151.9
COc1cc2cc(C(=O)N/N=C/c3ccc(F)cc3)[nH]c2cc1OC	GDH-TPI inh 46
COc1ccccc1C=NNC(=O)NN=Cc1ccccc1OC	GDH-TPI inh 31 (no result: BJeLR lethal)
CCOc1ccccc1NC(=O)c1cc(C(=O)c2cc(Br)ccc2O)coc1=N	GDH-TPI inh 31 (no result: BJeLR lethal)
